# RecA splice inh = blocks M. tuberculosis RecA intein splicing; cell-free RecA intein splicing, fluorescence; 290,000 compounds, 0.75% hits; AID 2221; inhibition, % (no concentration beside the values); P9WHJ3; in the data active means inhibition above about 30%;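 further: 0% = vehicle wells and 100% = reference inhibitor control wells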
# PriA SSB inh = inhibitors of Klebsiella pneumoniae PriA binding to SSB C-terminal tail. 430,000 compounds, 0.6% hits. AlphaScreen SSBct-PriA binding, biotinylated peptide. AID 1272365. inhibition, % at 33 µM; in the data active means inhibition mostly above about 37%, no sharp cut-off; inactive means mostly below about 20%;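 further: plate controls were negative control peptide for no effect and reference peptide for full effect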
# Mtb bLac sens = beta-lactam sensitization of Mtb H37Rv. M. tuberculosis H37Rv growth with meropenem, percent inhibition. inhibition, % at 25 µM. 330,000 compounds, 0.27% hits. AID 434955; call rule not given here;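 further: growth measured after seven days incubation then overnight dye step; 0% = bacteria only wells and 100% = bacteria with antibiotic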
# Rv3671c protease = inhibits the M. tuberculosis serine protease Rv3671c; inhibition, % at 5.96 µM; AID 2606; P9WHR9; 320,000 compounds, 0.048% hits; in the data active means inhibition above about 38%;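 further: extracellular domain of Rv3671c used as enzyme; 0% = enzyme with DMSO and 100% = no enzyme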
# Target sequence (P9WHR9 whole entry, looked up, the tested form may be a part): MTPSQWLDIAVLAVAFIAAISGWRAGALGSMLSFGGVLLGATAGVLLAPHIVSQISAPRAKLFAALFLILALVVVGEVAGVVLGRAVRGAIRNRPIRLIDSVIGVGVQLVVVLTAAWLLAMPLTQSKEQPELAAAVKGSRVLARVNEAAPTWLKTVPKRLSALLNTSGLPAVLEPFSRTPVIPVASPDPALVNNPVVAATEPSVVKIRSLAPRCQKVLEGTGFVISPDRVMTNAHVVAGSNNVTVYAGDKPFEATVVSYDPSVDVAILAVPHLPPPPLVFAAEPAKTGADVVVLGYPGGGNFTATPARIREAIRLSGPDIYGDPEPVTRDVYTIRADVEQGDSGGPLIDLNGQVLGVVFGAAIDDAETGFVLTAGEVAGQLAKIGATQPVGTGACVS
# Mtb UGM inh = inhibitors of M. tuberculosis UDP-galactopyranose mutase; P9WIQ1; purified UGM, fluorescence polarization probe displacement; inhibition, % at 10 µM; 320,000 compounds, 0.06% hits; AID 504406; in the data active means inhibition above about 10%, passing the limit was not always enough
# * marks the source's active call; other numbers are inactive results; i = inactive; ? = inconclusive; · = no result given. Sampled rows, rich in hits. Any-hit rate of the full collection: about 1.1%.
SMILES,RecA splice inh,PriA SSB inh,Mtb bLac sens,Rv3671c protease,Mtb UGM inh
O=C(CCl)Nc1sccc1C(=O)c1ccccc1,57*,-6,100,-11,3
CCCCCCCCCCn1c2c(c(=N)c3c1CCC3)CCC2,32*,2,100,6,-2
C=CCn1c(=O)[nH]c2nc3cc(N=CN(C)C)c(C)cc3nc2c1=O,-22,-3,-5,-13,7
CCCCCc1cc(=O)oc2c(C(CCN3CCCC3)c3ccc(N(C)C)cc3)c(OC)cc(OC)c12 (stereo unspecified),17,50*,100,7,1
C=CCNC(=S)NN=C(C)c1ccccn1,·,-5,·,·,·
O=C(OCCOc1ccc(F)cc1)c1cn(-c2cccc(F)c2)c(=O)c2ccccc12,·,-15,·,·,·
CC1CCN(S(=O)(=O)c2ccc3c(c2)oc(=O)n3CC(=O)N2c3ccccc3CC2C)CC1 (stereo unspecified),0,98*,1,-29,0
Cc1cc(C)n(CCNC(=O)COc2ccccc2C)n1,·,-4,·,·,·
CS(=O)(=O)N1CCC(C(=O)NCCn2nc(-c3ccsc3)cc2C2CC2)CC1,·,-6,·,·,·
CCN(CC)C(=O)CSc1nsc(SCC(=O)N(CC)CC)c1C#N,·,7,-7,-6,-1
O=[N+]([O-])c1ccc(C=Nc2cccc3ccccc23)s1,1,53*,29,-28,0
COc1cc2c3nnc(-c4ccc(F)cc4)c-3cn(Cc3ccccc3F)c2cc1OC,·,-4,·,·,·
CCn1c(CSc2nnc(-c3ccncc3)n2CCOC)nc2cc(C(=O)O)ccc21,2,-20,2,14,-1
COc1ccccc1N1CCN(C(=O)c2csc(Nc3ccccc3)n2)CC1,·,24*,·,·,·
CCN=c1scc(-c2cccs2)n1N=Cc1cc(OC)ccc1O,·,2,·,·,·
Clc1ccc(NNc2ccnc3cc(Cl)ccc23)cc1,0,76*,95,0,2
CC1(C)CNc2cc(N)ccc2S1,14,74*,-7,-22,2
O=C(O)CS(=O)(=O)c1ccc(F)cc1,·,-17,·,·,·
COc1ccc(CCNC(=O)Nc2c[nH]c3ccccc23)cc1OC,·,6,·,·,·
CCCCn1c(CNC(=O)c2ccc(OC)cc2)nnc1SCc1ccc(Br)cc1,·,-21,·,·,·
O=C(NCCn1nc(C2CC2)n(-c2ccccc2)c1=O)c1ccccc1C(F)(F)F,·,-12,·,·,·
Cc1ccc(NS(=O)(=O)c2ccc(N3CCN(c4ccc(O)cc4)CC3)c([N+](=O)[O-])c2)c(C)c1,9,63*,98,8,2
O=C(NCCCN1CCOC(c2ccccc2)C1)C(=O)Nc1ccccc1 (stereo unspecified),·,-8,·,·,·
CCC(C)Nc1nc2c(c(=O)n(C)c(=O)n2C)n1Cc1ccc(Cl)cc1 (stereo unspecified),5,104*,-1,8,1
Cc1ccc2sc(NC(=O)CN3C(=O)CCC3=O)nc2c1C,0,104*,-5,6,5
SMILES,RecA splice inh,PriA SSB inh,Mtb bLac sens,Rv3671c protease,Mtb UGM inh
Cc1cccc2sc(NNC(=O)c3cc4ccccc4oc3=O)nc12,·,9,·,·,·
CCCCCCC(NC(=O)c1ccc(C)cc1)C(=O)O (stereo unspecified),·,57*,·,·,·
Cc1ccc(NC(=S)/C(=C(\[O-])c2ccc(F)cc2)[n+]2ccccc2)cc1,30*,·,2,0,1
COc1ccccc1/C=C/CN1CCC(n2nccc2NC(=O)CCc2ccccc2)CC1,3,102*,9,-7,1
CCS(=O)(=O)N1CCC(c2nnc(C(F)(F)F)o2)CC1,·,-11,·,·,·
COc1ccc2c(c1)-c1nc(N)sc1CC2,23,13,10,1,-3
Cc1ccc(C)c(-c2nnc(NC(=O)C3COc4ccccc4O3)o2)c1 (stereo unspecified),·,-17,·,·,·
CN1/C(=C/C(=S)NC(=O)C2(C)CC2(Cl)Cl)C(C)(C)c2ccccc21 (stereo unspecified),-6,71*,5,-16,4
Cc1ccccc1NC(C)C(=O)N/N=C/c1ccccn1 (stereo unspecified),·,i,·,·,·
CCOc1ccc(S(=O)(=O)N2CCC(n3cc(-c4ccccc4)nn3)C2)cc1F (stereo unspecified),·,-5,·,·,·
CCN1C(=O)C(NC(C)=O)c2cc(Br)ccc21 (stereo unspecified),0,-13,0,-3,2
CC(=O)NC(Cc1ccccc1)C(=O)OCC(=O)c1ccccc1 (stereo unspecified),0,5,-3,-2,13*
CCCN1CCCc2cc(CCNS(=O)(=O)c3ccc(OC)cc3C)ccc21,·,52*,·,·,·
Cc1[nH]n(-c2ccccc2)c(=O)c1C(=O)c1ccc([N+](=O)[O-])cc1,4,-12,3,-11,3
Nc1ccccc1Nc1c(F)c(F)nc(F)c1Cl,8,39*,-4,-6,2
N#CCCN1CCCc2cc(N=Nc3ccc(C(F)(F)F)cc3)ccc21,12,45*,59,6,1
CC1CCC(=NNc2ccc(C(F)(F)F)cc2[N+](=O)[O-])CC1 (stereo unspecified),2,73*,4,7,-1
Cc1cccc(NS(=O)(=O)c2ccc(C)c(C(=O)NC3CCN(Cc4ccccc4)CC3)c2)c1,·,47*,·,·,·
COCCN1CCCc2ccc(NS(=O)(=O)c3cc(Cl)ccc3C)cc21,·,57*,·,·,·
COc1cccc(Oc2cc(NN3CCCCC3)c([N+](=O)[O-])cc2[N+](=O)[O-])c1OC,1,48*,-8,-3,3
CC(=O)c1ccc2c(c1)C1C(Cl)C(Sc3ccccc3[N+](=O)[O-])CC1C(C(=O)O)N2 (stereo unspecified),·,46*,-7,2,-2
O=C(O)c1ccc(C2CCCCC2)cn1,2,116*,?,-31,-2
NS(=O)(=O)c1ccc(NN=C2CCCCC2C2CCCCC2)c([N+](=O)[O-])c1 (stereo unspecified),·,40*,·,·,·
CCOC(=O)/C(C#N)=C1/SC(C)C(=O)N1c1ccc(Br)cc1 (stereo unspecified),32*,-5,-10,-9,0
CN1CCN(c2ccc(Cl)cc2NC(=O)c2nn(-c3ccccc3)c(=O)c3ccccc23)CC1,1,-9,·,·,·
SMILES,RecA splice inh,PriA SSB inh,Mtb bLac sens,Rv3671c protease,Mtb UGM inh
CCOC(=O)c1nnc(-c2ccccc2)nc1NC,-2,5,-23,0,1
Oc1cccc2ccc(Nc3ccccn3)nc12,-22,103*,97,7,0
Oc1ccc(/C=N/N=C/c2ccc(O)c(O)c2)cc1O,-6,·,3,-10,5
O=C(N=c1ccn(-c2nc3ccccc3nc2NS(=O)(=O)c2ccc(Cl)cc2)cc1)c1cccs1,-292,-20,1,-14,17*
COC(=O)C1=C(C)N(Cc2ccccc2)C(=NCCc2c[nH]c3ccccc23)N[C@H]1c1ccccc1,·,47*,100,0,0
O=c1cc2oc3cc(O)c(O)cc3c(-c3ccccc3O)c-2cc1O,·,-2,·,·,·
O=C(Cc1csc(Nc2cccc(Cl)c2)n1)Nc1ccc2c(c1)OCCO2,·,20*,·,·,·
COc1cccc(C2C(C(=O)OC(C)C)=C(C)N=c3sc(=Cc4ccc(C(=O)O)cc4)c(=O)n32)c1 (stereo unspecified),·,-10,·,·,·
O=C(/C=C/c1ccccc1)NC(=S)NNC(=O)c1cnccn1,8,83*,-3,5,0
COc1ccccc1NC(=O)c1cnc(SCC(=O)Nc2cc(C)on2)n(C)c1=O,·,-16,·,·,·
CCCCn1c(NC(=O)c2ccco2)c(C(=O)OCC)c2nc3ccccc3nc21,-65,5,17,-207,0
Clc1ccc(-c2cnnc(-c3ccccn3)n2)cc1,·,58*,0,11,0

# Screening data (PubChem)
